Among the test systems are CDK8; CDK9; CDKL1; CDKL2; CDKL3; CDKL5; CHEK1; CHEK2; CIT; CLK1; CLK2; CLK3; CLK4; CSF1R-autoinhibited; CSF1R; CSK; CSNK1A1L; CSNK1A1; CSNK1D; CSNK1E.
Holding throughout (conditions): concentration: 1 μM, replicates: in singlicate; n = 1

SMILES strings stand for the structures.
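Further: KINOMEscan kinase panel screen.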

In the case of `CCn1c(-c2nonc2N)nc2c(C#CC(C)(C)O)nc(OC[C@H](N)c3ccccc3)cc21` [GSK943949], the “%Inh” value amounted to 4% with CDK8; 0% in the experiment with CDK9; 0% in the experiment on CDKL1; 0% with CDKL2; 0% with CDKL3; 12% in the experiment on CDKL5. Further, the “%Inh” value stood at 0% with CHEK1; 0% in the experiment on CHEK2; 61% in the experiment with CIT; 24% in the experiment on CLK1; 0% in the experiment on CLK2; 15% with CLK3. The “%Inh” value in the experiment with CLK4 worked out at 8%; in the experiment with CSF1R-autoinhibited, 0%; in the experiment with CSF1R it was 35%; with CSK it was 0%; with CSNK1A1L, 0%; in the experiment with CSNK1A1, 7%. Also, the “%Inh” value is reported as 0% with CSNK1D and 15% in the experiment with CSNK1E.
Take `Nc1n[nH]c2cnc(-c3ccccc3)cc12` [SB-642124]: the “%Inh” value with CDK8 was 0%; in the experiment with CDK9, 53%; with CDKL1 it was 1%; with CDKL2, 58%; in the experiment with CDKL3, 0%; in the experiment with CDKL5, 0%. Further, the “%Inh” value is on record as 0% in the experiment with CHEK1; 0% in the experiment with CHEK2; 19% in the experiment on CIT; 69% in the experiment on CLK1; 73% in the experiment with CLK2; 20% with CLK3. The “%Inh” value in the experiment on CLK4 came to 64%; in the experiment on CSF1R-autoinhibited it was 0%; in the experiment on CSF1R, 17%; in the experiment with CSK it was 0%; with CSNK1A1L it was 8%; with CSNK1A1 it was 0%. Also, the “%Inh” value in the experiment on CSNK1D is recorded as 12%; with CSNK1E it was 16%.
`Clc1ccc(-c2nn3ncccc3c2-c2ccnc(Nc3ccc4c(c3)OCCO4)n2)cc1` [GW829116]: the “%Inh” value is on record as 20% with CDK8; 0% in the experiment on CDK9; 0% in the experiment on CDKL1; 4% with CDKL2; 0% with CDKL3; 0% in the experiment with CDKL5. The “%Inh” value with CHEK1 is on record as 0%; in the experiment with CHEK2 it was 2%; with CIT it was 89%; with CLK1 it was 0%; in the experiment on CLK2, 0%; with CLK3 it was 0%. Also, the “%Inh” value in the experiment with CLK4 was 0%; in the experiment on CSF1R-autoinhibited it was 0%; in the experiment with CSF1R, 87%; with CSK it was 0%; in the experiment with CSNK1A1L, 17%; in the experiment with CSNK1A1 it was 77%. For the same compound, the “%Inh” value is given as 94% in the experiment on CSNK1D and 98.6% with CSNK1E.
As to `CN1CCN(Cc2cccc(-c3ccc4c(Nc5ccc(Oc6ccccc6)cc5)ccnc4c3)c2)CC1` [GW578342], the “%Inh” value was 30% with CDK8; 0% with CDK9; 0% in the experiment with CDKL1; 0% in the experiment on CDKL2; 0% in the experiment on CDKL3; 0% in the experiment on CDKL5. Also, the “%Inh” value in the experiment with CHEK1 is on record as 0%; in the experiment on CHEK2 it was 38%; in the experiment with CIT, 11%; in the experiment with CLK1, 11%; in the experiment with CLK2, 6%; in the experiment on CLK3, 0%. For the same compound, the “%Inh” value in the experiment with CLK4 is given as 0%; in the experiment on CSF1R-autoinhibited, 43%; in the experiment on CSF1R it was 5%; in the experiment on CSK it was 76%; in the experiment on CSNK1A1L, 0%; in the experiment with CSNK1A1, 0%. The “%Inh” value was 0% in the experiment on CSNK1D and 2% in the experiment with CSNK1E.
On to `COc1cccc(-c2ccc3c(NC(=O)C4CC4)n[nH]c3n2)c1` [SB-710903], for which the “%Inh” value is reported as 50% with CDK8; 0% in the experiment on CDK9; 0% in the experiment on CDKL1; 67% in the experiment on CDKL2; 0% in the experiment on CDKL3; 0% in the experiment with CDKL5. Further, the “%Inh” value in the experiment with CHEK1 was 0%; with CHEK2, 0%; with CIT it was 5%; with CLK1 it was 15%; with CLK2, 100%; in the experiment with CLK3, 0%. The “%Inh” value in the experiment with CLK4 was determined as 20%; in the experiment with CSF1R-autoinhibited it was 54%; in the experiment on CSF1R it was 10%; in the experiment on CSK, 0%; in the experiment on CSNK1A1L, 12%; with CSNK1A1, 0%. Besides, the “%Inh” value in the experiment with CSNK1D amounted to 18%; in the experiment on CSNK1E, 16%.
Take `CN(C)S(=O)(=O)c1cc(-c2ccc3nccc(-c4cccc(S(N)(=O)=O)c4)c3c2)cnc1N` [GSK1669921]: the “%Inh” value is recorded as 35% with CDK8; 0% in the experiment on CDK9; 77% in the experiment with CDKL1; 25% in the experiment on CDKL2; 0% in the experiment with CDKL3; 12% in the experiment on CDKL5. In addition, the “%Inh” value was found to be 100% with CHEK1; 0% with CHEK2; 16% in the experiment on CIT; 57% with CLK1; 86% in the experiment with CLK2; 21% in the experiment on CLK3. The “%Inh” value in the experiment with CLK4 is on record as 54%; in the experiment on CSF1R-autoinhibited, 0%; in the experiment on CSF1R it was 7%; in the experiment with CSK, 0%; in the experiment with CSNK1A1L it was 14%; in the experiment on CSNK1A1 it was 49%. Further, the results for the “%Inh” value in the experiment with CSNK1D and with CSNK1E were 0% and 33%, respectively.
`O=c1[nH]cc(-c2ccc(N3CCOCC3)cc2)c2sc(-c3cn[nH]c3)cc12` [GSK2276055]: the “%Inh” value with CDK8 is 0%; in the experiment on CDK9, 71%; in the experiment on CDKL1, 11%; in the experiment on CDKL2 it was 0%; in the experiment with CDKL3, 0%; in the experiment with CDKL5, 0%. In addition, the “%Inh” value in the experiment on CHEK1 was 0%; with CHEK2, 14%; with CIT, 92.1%; with CLK1 it was 90%; in the experiment with CLK2, 76%; in the experiment with CLK3 it was 37%. Besides, the “%Inh” value with CLK4 is on record as 89%; with CSF1R-autoinhibited, 0%; with CSF1R, 33%; with CSK, 7%; with CSNK1A1L, 44%; with CSNK1A1, 73%. Moreover, the “%Inh” value in the experiment on CSNK1D turned out to be 84%; with CSNK1E, 94.4%.
Turning to `O=C(Nc1cccc(-c2nn3ccccc3c2-c2ccnc(Nc3cccc(F)c3)n2)c1)c1c(F)ccc(F)c1Cl` [GSK357952], the “%Inh” value in the experiment on CDK8 is 6%; with CDK9, 0%; in the experiment with CDKL1, 15%; with CDKL2, 25%; in the experiment on CDKL3, 0%; in the experiment with CDKL5 it was 0%. Also, the “%Inh” value came out at 15% in the experiment on CHEK1; 0% in the experiment on CHEK2; 7% with CIT; 24% in the experiment with CLK1; 0% with CLK2; 0% with CLK3. Besides, the “%Inh” value in the experiment with CLK4 is 11%; in the experiment with CSF1R-autoinhibited, 0%; in the experiment with CSF1R it was 93.3%; in the experiment with CSK it was 20%; in the experiment on CSNK1A1L, 7%; with CSNK1A1, 2%. Further, the “%Inh” value in the experiment on CSNK1D amounted to 0%; in the experiment on CSNK1E it was 40%.
For `Cl.Cl.NCC(NC(=O)c1cc(-c2ccccc2)c(-c2ccnc3[nH]ccc23)s1)c1ccccc1` (stereo not drawn) [GSK1321561], the “%Inh” value in the experiment with CDK8 stood at 30%; in the experiment with CDK9, 0%; in the experiment on CDKL1, 8%; with CDKL2, 24%; in the experiment on CDKL3, 58%; in the experiment with CDKL5, 0%. Besides, the “%Inh” value with CHEK1 is 0%; in the experiment with CHEK2 it was 0%; with CIT, 99.9%; with CLK1, 33%; in the experiment on CLK2, 0%; in the experiment on CLK3, 49%. Also, the “%Inh” value in the experiment with CLK4 was determined as 19%; in the experiment on CSF1R-autoinhibited it was 0%; in the experiment on CSF1R, 0%; with CSK it was 0%; in the experiment with CSNK1A1L it was 97.1%; in the experiment with CSNK1A1, 95.7%. Also, the “%Inh” value in the experiment with CSNK1D was 98%; in the experiment with CSNK1E, 99.9%.
